The source of these data is PubChem BioAssay (NCI).

Where “and” joins values, the source holds several entries; their conditions need not be identical. Identical values can stand only once. The panel holds about 83,000 compounds, 20% with a hit somewhere; the sample as a whole holds those more often.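 Growth was measured after 48 h exposure to one concentration of compound in 96-well plates. Values under 10 count as active.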 A number with no mark means an inactive call. Calls of active or inactive are those of the source.

The experiment relates to MDA-MB-468 breast. Briefly: NCI-60 one-dose screen, 48 h (100 = growth as untreated, 0 = no growth, -100 = all killed). As to conditions: 10 µM unless noted.
With `Nc1c(C(=O)Nc2ccccn2)sc2nc3c(cc12)CCCCC3`, the growth was 27.7%.
In the case of `COc1ccc(/C=C(\C#N)c2cc3ccccc3[nH]2)cc1` it was 17.7%; in that of `NC(N)=Nc1ccc(Oc2cccc(Nc3ccc(Cl)c(C(F)(F)F)c3)c2)cn1`, -84.4% (active); in that of `O=CN1N=C(c2cccc(Nc3ccncc3)c2)CC1c1ccc2c(c1)OCO2` (stereo not given), 88.7%.
The result for `CCOC(=O)C(=O)C=P(c1ccccc1)(c1ccccc1)c1ccccc1` reads 114%.
On to `O=C(c1ccccc1)N(CCCl)C(=O)N(CCCl)C(=O)c1ccccc1`, for which the growth is 111%.
On to `CC(=O)N1N=C(c2ccc(C)cc2)CC1c1cn(-c2ccccc2)nc1-c1cccc(Nc2ccnc3cc(Cl)ccc23)c1` (stereo not given), for which the growth is 9.76% (active).
For `Clc1ccc(-c2nc3ccc(/C(=N\N=C\c4ccccc4)c4ccccc4)cc3[nH]2)cc1`, the growth is 79.1%.
In the case of `COc1ccc2c(c1)Oc1nc(N)c(C#N)c(N)c1C2Sc1ccc(O)cc1` (stereo not given) it was 18.8%.
The result for `CN(C)CCCn1c2c(c3ccncc3c1=O)C(=O)c1ccccc1-2` reads -16% (active); that for `Clc1ccc(-c2cnc3c(-c4ccnc(N5CCNCC5)c4)cnn3c2)cc1`, 16.3%.
The result for `Fc1ccc(/C=C/[C@@H]2C[C@@H](F)CCO2)cc1` reads 84%.
With `COc1ccccc1NC(=O)n1c(=O)cc(C)c2ccc(O)cc21`, the growth is 96.3%.
The result for `Cn1cnc2c(F)c(Nc3ccc(Br)cc3Cl)c(C(=O)NOCCO)cc21` reads 92.5%; that for `C#Cc1cccc(NC(=O)c2ccc(NC(=O)CCl)cc2)c1`, -34.6% [8.25 µM] (active).
In the case of `CC(C)=CCC[C@](C)(O)[C@H]1CC[C@]2(C)[C@@H]1CC[C@@H]1[C@@]3(C)Cc4nccnc4C(C)(C)[C@@H]3CC[C@]12C` it was 69.4%; in that of `COc1cnc2c(c1)C(=O)c1c-2n(CCCN2CCNCC2)c(=O)c2cc(Cl)ccc12`, 65.8%; in that of `O=C1/C=C/[C@@H](O)[C@@H]2C[C@@H](O)C[C@H]2/C=C/CCC[C@H](CCc2ccccc2)O1`, -43.7% (active).
Turning to `O=C(O)c1cccc([N+](=O)[O-])c1/C=C/c1ccccc1`, the growth was 102%.
As for `O=c1cc(-c2ccccc2)nc(SCc2nc3cc(Cl)c(Cl)cc3[nH]2)[nH]1`, the growth is 116%.
In the case of `CCCSC1=NC2C(N(CC)C(=O)N2CC)N1/N=C/C=C/c1ccccc1[N+](=O)[O-]` (stereo not given) it was 29.9%.
For the compound `CCn1c2ccc(/C=N/N(C)S(=O)(=O)CCN(C)C)cc2c2cc(/C=N/N(C)S(=O)(=O)CCN(C)C)ccc21`, the growth is 40.4%.
For the compound `COc1ccc(C2=NN(c3ccc(S(N)(=O)=O)cc3)C(c3cn(-c4ccccc4)nc3-c3ccc(Cl)cc3)C2)cc1` (stereo not given), the growth is 106%.
The result for `Cc1ccc(N2C(=O)C=CC2=O)cc1` reads -25.2% (active).
In the case of `O=C(/C=C/c1ccccc1)Nc1ncc(Cc2ccccc2)s1` it was 29.7%; in that of `N#C/C(=C/N1C(=O)/C(=C/c2ccc([N+](=O)[O-])cc2)SC1=S)c1nc2ccccc2s1`, 84%.
The result for `Cc1nc2ccc(Nc3nc(NCCN4CCOCC4)nc(Nc4ccc(F)cc4)n3)cc2n1Cc1ccccc1` reads 14%.
Turning to `CC1=C([Se]CC(OC(=O)[C@@H](CO)NC(=O)OC(C)(C)C)C(=O)NCCCCCC(=O)OCc2ccccc2)C(=O)c2ccccc2C1=O` (stereo not given in full), the growth is -83.7% (active).
The result for `CCOC(=O)c1cc(C(=O)c2ccc(Br)cc2)n2ccc(/C=C/c3cc[n+](CC(=O)c4ccc(OC)cc4)cc3)cc12` reads 66.4%; that for `O=c1c2cc(F)ccc2sc2c(NCCCNCCO)nc3ccc(F)cc3c12`, 39.7%; that for `O=C(CSc1nc2ccccc2c(=O)n1-c1ccccc1)Nc1ccc(S(=O)(=O)Nc2nccs2)cc1`, 56.4%.
`COc1cc2c(c(OC)c1OC)-c1cc(I)c(O)cc1[C@@H](NC(C)=O)CC2`: the growth was -32.9% (active).
For `CC(=O)c1ccc(Br)c([N+](=O)[O-])c1`, the growth was 112%.
With `ON=C1CCCCCCCC1`, the growth was 102% and 107%.
The result for `COc1ccc(-c2[nH]ncc2-c2cc(OC)c(OC)c(OC)c2)cc1` reads -4.91% (active).
In the case of `O=C1Nc2cc(-c3ccc(O)cc3)ccc2/C1=C/c1ccc[nH]1` it was -29.2% (active).
In the case of `CC(=O)C1C(=O)C(=O)N(c2cccc([N+](=O)[O-])c2)C1=O` (stereo not given) it was 102%; in that of `Nc1ccc(N=Nc2ccc(S(=O)(=O)O)cc2)c2ccccc12`, 97.2%; in that of `COc1ncc(-c2ccc3ncnc(Nc4cccc(Cl)c4)c3c2)cc1NS(C)(=O)=O`, -43.3% (active).
In the case of `CN1CCN(Cc2ccc(NC(=O)c3cccc(C#Cc4c(N)ncc5ccc(F)cc45)c3)cc2C(F)(F)F)CC1`, the growth is -61.7% (active).
